# Test results reported in PMC7862700, “An all-to-all approach to the identification of sequence-specific readers for epigenetic DNA modifications on cytosine”.
# Columns and labels:
# Assay in all cases: DAPPL (digital affinity profiling via proximity ligation, sequencing); 10 mM Tris-HCl pH 7.5, 50 mM NaCl, 1 mM DTT, 4% glycerol, room temperature, 30 min; GST-TFs on glutathione beads, 16-mer random dsDNA library, 0.1% formaldehyde crosslink after washing; high values mean tight binding
# FLI1 = target: T1, FLI1 (Homo sapiens, UniProt Q01543 1-452); conditions: protein: recombinant; tags: N-terminal GST; dsDNA, one strand shown
# T1 sequence: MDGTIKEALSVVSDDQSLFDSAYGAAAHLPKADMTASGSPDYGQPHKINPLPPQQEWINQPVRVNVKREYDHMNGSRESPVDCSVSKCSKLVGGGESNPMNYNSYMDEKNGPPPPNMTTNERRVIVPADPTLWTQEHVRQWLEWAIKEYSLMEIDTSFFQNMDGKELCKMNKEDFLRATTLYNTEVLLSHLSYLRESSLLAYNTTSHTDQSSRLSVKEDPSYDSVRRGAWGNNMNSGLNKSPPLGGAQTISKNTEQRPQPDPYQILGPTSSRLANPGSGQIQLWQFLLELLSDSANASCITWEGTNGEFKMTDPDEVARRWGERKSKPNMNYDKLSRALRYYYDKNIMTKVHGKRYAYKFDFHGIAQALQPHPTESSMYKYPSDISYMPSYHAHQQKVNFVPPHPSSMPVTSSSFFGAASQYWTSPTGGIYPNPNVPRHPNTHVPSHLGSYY
# Procedure, shortened: (§1)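 In yeast, human transcription factors were expressed with a GST fusion, then pulled down on glutathione beads and given DNA barcodes. Pooled with a tag-only sample, they were exposed to 200 nmole of a 16-mer random double-stranded DNA library (Tris/NaCl/DTT/glycerol buffer, room temperature, 30 min), washed, crosslinked with 0.1% formaldehyde, proximity-ligated using BsaI/T4 ligase for 1 h at 37 °C, PCR-amplified and read on an Illumina NextSeq500. Each hexamer's frequency of reads for a factor, divided by the matching frequency for the tag-only sample, gives the binding signal.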
# ELK1 = target: T2, ELK1 (Homo sapiens, UniProt P19419 1-428); conditions: protein: recombinant; tags: N-terminal GST; dsDNA, one strand shown
# T2 sequence: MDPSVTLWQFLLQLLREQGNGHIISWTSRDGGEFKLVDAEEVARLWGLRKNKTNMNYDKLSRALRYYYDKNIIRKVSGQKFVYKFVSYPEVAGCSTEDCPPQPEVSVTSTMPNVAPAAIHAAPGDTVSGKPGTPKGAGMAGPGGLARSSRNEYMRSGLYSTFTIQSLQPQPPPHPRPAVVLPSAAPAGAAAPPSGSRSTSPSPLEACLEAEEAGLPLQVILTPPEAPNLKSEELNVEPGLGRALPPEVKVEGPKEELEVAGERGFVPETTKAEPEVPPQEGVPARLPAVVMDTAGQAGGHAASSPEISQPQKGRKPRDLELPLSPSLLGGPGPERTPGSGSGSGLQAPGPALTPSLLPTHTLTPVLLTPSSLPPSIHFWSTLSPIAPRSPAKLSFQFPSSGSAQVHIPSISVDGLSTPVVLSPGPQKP
# Procedure, shortened: as §1
# GABPA = target: T3, GABPA (Homo sapiens, UniProt Q06546 1-454); conditions: protein: recombinant; tags: N-terminal GST; dsDNA, one strand shown
# T3 sequence: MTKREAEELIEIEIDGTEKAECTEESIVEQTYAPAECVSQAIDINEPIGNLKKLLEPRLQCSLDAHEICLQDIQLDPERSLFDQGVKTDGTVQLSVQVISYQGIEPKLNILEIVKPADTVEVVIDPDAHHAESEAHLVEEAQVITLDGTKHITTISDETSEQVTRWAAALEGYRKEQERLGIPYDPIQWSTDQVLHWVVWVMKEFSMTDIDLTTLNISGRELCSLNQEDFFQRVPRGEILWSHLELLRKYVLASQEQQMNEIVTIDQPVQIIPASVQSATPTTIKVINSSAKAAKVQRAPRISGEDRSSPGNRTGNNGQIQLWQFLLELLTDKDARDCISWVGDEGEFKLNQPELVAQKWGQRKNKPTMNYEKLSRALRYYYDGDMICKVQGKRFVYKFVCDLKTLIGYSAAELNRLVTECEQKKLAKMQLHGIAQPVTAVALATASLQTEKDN
# Procedure, shortened: as §1
# ERG = target: T4, ERG (Homo sapiens, UniProt P11308 1-479); conditions: protein: recombinant; tags: N-terminal GST; dsDNA, one strand shown
# T4 sequence: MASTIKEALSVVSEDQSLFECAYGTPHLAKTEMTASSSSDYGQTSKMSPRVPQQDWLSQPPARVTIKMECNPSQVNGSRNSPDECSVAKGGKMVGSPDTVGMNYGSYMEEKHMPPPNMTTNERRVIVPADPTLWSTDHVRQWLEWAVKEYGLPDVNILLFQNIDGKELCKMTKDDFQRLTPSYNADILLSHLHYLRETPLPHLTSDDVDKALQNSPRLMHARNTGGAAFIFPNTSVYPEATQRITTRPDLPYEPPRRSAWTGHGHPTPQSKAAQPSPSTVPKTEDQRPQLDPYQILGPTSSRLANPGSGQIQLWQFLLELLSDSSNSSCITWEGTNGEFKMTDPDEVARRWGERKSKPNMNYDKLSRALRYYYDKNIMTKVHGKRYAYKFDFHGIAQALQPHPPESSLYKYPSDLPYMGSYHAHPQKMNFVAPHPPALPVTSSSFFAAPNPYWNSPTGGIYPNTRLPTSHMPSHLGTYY
# Procedure, shortened: as §1
# ELF1 = ELF1 (Homo sapiens, UniProt P32519 1-619); conditions: protein: recombinant; tags: N-terminal GST; dsDNA, one strand shown
# Procedure, shortened: as §1
# EHF = target: T5, EHF (Homo sapiens, UniProt Q9NZC4 1-300); conditions: protein: recombinant; tags: N-terminal GST; dsDNA, one strand shown
# T5 sequence: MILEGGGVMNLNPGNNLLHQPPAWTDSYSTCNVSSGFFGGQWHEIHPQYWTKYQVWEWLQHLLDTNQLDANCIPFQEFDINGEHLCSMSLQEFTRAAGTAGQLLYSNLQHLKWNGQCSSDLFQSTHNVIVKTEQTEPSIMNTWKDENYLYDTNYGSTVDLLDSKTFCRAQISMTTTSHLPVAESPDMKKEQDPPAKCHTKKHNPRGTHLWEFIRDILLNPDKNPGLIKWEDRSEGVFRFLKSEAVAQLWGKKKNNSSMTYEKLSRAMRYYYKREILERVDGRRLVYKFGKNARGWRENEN
# Procedure, shortened: as §1
# SPI1 = SPI1 (Homo sapiens, UniProt P17947 1-270); conditions: protein: recombinant; tags: N-terminal GST; dsDNA, one strand shown
# Procedure, shortened: as §1
# SPIB = SPIB (Homo sapiens, UniProt Q01892 1-262); conditions: protein: recombinant; tags: N-terminal GST; dsDNA, one strand shown
# Procedure, shortened: as §1
# ELK3 = target: T6, ELK3 (Homo sapiens, UniProt P41970 1-407); conditions: protein: recombinant; tags: N-terminal GST; dsDNA, one strand shown
# T6 sequence: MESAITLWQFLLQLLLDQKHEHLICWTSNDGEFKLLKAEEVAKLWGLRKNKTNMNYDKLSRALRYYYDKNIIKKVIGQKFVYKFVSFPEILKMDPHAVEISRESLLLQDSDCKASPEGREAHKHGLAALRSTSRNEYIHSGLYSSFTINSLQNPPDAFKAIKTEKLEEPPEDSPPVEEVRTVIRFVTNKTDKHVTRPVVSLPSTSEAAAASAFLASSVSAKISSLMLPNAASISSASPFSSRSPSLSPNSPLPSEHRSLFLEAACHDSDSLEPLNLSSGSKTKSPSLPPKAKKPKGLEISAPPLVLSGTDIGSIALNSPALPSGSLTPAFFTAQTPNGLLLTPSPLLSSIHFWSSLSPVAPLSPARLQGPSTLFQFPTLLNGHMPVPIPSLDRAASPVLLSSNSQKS
# Procedure, shortened: as §1
# FEV = target: T7, FEV (Homo sapiens, UniProt Q99581 1-238); conditions: protein: recombinant; tags: N-terminal GST; dsDNA, one strand shown
# T7 sequence: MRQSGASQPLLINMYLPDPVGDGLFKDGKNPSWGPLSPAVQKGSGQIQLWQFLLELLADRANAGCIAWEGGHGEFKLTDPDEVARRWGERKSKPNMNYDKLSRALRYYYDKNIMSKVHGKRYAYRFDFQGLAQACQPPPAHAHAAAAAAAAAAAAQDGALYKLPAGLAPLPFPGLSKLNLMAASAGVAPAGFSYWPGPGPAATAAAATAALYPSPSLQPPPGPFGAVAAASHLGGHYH
# Procedure, shortened: as §1
# ETV5 = ETV5 (Homo sapiens, UniProt P41161 1-510); conditions: protein: recombinant; tags: N-terminal GST; dsDNA, one strand shown
# Procedure, shortened: as §1
# HSF1 = HSF1 (Homo sapiens, UniProt Q00613 1-529); conditions: protein: recombinant; tags: N-terminal GST; chain copies: 3; dsDNA, one strand shown
# Procedure, shortened: as §1
# SPIC = target: T8, SPIC (Homo sapiens, UniProt Q8N5J4 1-248); conditions: protein: recombinant; tags: N-terminal GST; dsDNA, one strand shown
# T8 sequence: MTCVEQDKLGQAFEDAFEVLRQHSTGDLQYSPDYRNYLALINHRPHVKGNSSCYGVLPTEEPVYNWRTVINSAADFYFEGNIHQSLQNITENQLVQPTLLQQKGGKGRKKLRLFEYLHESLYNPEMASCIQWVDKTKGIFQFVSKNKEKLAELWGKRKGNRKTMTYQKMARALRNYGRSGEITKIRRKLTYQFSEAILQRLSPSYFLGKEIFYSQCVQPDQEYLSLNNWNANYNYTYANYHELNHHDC
# Procedure, shortened: as §1
# ELF4 = ELF4 (Homo sapiens, UniProt Q99607 1-663); conditions: protein: recombinant; tags: N-terminal GST; dsDNA, one strand shown
# Procedure, shortened: as §1
# ELK4 = target: T9, ELK4 (Homo sapiens, UniProt P28324-2 1-405); conditions: protein: recombinant; tags: N-terminal GST; dsDNA, one strand shown
# T9 sequence: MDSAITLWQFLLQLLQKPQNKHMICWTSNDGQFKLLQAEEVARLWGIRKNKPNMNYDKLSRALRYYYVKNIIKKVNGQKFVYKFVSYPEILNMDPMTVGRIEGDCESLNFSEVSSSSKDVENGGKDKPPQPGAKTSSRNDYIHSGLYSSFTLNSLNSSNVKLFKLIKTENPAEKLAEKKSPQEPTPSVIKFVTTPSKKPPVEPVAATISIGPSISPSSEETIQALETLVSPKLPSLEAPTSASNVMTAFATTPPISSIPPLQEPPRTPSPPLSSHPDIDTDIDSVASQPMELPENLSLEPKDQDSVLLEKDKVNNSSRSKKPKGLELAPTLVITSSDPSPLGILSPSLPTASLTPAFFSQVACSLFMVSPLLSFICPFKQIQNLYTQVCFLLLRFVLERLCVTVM
# Procedure, shortened: as §1
# ETV2 = target: T10, ETV2 (Homo sapiens, UniProt O00321 1-342); conditions: protein: recombinant; tags: N-terminal GST; dsDNA, one strand shown
# T10 sequence: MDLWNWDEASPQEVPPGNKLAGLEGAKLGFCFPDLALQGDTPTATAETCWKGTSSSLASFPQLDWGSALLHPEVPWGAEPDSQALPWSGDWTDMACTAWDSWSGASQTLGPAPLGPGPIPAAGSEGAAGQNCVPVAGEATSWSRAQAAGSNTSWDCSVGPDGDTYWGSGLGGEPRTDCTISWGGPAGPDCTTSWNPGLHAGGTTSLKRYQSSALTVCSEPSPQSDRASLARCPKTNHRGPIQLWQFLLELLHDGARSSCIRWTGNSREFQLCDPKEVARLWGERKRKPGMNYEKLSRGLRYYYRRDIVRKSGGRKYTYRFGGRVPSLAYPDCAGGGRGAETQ
# Procedure, shortened: as §1
# ELF3 = target: T11, ELF3 (Homo sapiens, UniProt P78545 1-371); conditions: protein: recombinant; tags: N-terminal GST; dsDNA, one strand shown
# T11 sequence: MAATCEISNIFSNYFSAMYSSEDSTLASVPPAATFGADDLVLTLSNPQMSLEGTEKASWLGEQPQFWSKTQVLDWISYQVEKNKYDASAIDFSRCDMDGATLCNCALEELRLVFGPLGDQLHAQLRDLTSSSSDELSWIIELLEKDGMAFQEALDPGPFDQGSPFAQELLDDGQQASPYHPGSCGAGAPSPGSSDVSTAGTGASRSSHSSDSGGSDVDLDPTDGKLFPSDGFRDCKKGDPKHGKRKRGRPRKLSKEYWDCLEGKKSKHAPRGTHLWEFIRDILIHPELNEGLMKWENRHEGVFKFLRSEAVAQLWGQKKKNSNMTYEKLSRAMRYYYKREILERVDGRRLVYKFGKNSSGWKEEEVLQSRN
# Procedure, shortened: as §1
# ETV1 = ETV1 (Homo sapiens, UniProt P50549 1-477); conditions: protein: recombinant; tags: N-terminal GST; dsDNA, one strand shown
# Procedure, shortened: as §1
# Chain of HSF1 (Q00613 whole entry): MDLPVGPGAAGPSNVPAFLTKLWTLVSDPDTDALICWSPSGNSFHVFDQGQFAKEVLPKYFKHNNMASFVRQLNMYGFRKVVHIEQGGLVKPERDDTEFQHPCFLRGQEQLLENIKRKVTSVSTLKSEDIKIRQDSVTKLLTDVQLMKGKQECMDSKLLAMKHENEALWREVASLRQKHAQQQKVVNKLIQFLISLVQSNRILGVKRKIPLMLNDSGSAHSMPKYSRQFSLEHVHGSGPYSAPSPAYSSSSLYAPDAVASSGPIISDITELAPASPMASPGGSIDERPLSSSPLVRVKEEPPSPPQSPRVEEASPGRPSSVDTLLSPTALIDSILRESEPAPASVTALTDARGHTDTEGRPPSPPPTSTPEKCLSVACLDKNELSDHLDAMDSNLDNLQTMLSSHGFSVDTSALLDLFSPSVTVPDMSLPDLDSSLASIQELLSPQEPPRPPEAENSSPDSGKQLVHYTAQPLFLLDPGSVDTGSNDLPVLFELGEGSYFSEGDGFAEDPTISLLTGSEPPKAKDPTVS
# Chain of ETV1 (P50549 whole entry): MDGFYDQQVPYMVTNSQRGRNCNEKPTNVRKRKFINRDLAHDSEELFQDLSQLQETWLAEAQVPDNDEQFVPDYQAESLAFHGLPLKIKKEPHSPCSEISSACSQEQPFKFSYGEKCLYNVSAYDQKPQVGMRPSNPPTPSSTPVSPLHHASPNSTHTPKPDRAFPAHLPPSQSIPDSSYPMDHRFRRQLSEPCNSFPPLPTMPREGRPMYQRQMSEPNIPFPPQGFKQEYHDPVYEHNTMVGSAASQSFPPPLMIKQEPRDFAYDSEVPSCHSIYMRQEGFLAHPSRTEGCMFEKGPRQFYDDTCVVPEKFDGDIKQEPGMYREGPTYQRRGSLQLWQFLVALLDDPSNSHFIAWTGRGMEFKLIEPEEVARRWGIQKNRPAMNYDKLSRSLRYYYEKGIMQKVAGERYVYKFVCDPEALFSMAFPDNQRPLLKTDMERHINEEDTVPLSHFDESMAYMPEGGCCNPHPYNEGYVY
# Chain of ELF1 (P32519 whole entry): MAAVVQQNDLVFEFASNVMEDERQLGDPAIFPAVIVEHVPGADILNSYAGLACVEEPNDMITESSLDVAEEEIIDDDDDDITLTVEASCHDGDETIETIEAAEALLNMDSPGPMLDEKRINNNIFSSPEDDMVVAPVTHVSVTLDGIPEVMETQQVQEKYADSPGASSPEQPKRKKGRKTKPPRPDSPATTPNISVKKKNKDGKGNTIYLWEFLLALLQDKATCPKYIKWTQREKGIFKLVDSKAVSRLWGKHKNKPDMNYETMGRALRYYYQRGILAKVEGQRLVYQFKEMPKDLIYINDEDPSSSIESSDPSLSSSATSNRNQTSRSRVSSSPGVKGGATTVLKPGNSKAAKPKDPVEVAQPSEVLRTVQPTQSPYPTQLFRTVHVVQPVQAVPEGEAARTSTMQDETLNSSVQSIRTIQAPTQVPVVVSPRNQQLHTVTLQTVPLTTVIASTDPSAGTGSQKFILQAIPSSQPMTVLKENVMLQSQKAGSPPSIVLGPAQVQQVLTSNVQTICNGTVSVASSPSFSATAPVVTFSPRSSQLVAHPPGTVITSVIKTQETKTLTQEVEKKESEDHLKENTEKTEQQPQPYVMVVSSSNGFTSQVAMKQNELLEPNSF
# Chain of ELF4 (Q99607 whole entry): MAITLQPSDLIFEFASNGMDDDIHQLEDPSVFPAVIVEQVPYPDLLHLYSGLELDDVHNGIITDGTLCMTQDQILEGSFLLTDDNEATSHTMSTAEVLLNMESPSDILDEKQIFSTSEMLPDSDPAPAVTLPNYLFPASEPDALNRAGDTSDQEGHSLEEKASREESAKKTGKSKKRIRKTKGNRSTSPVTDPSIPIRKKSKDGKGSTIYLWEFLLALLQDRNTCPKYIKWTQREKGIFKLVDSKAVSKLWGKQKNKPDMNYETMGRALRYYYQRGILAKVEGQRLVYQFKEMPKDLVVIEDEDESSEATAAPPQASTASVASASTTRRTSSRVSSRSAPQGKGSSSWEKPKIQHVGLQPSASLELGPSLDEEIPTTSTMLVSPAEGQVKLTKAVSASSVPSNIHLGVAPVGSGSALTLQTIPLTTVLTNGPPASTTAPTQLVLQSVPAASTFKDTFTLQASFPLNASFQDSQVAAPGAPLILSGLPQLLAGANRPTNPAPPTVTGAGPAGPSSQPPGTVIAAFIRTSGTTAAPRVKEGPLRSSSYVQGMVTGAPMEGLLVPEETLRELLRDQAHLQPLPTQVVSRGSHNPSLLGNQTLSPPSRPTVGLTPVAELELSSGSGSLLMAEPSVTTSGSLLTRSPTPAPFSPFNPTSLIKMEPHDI
# Chain of SPIB (Q01892 whole entry): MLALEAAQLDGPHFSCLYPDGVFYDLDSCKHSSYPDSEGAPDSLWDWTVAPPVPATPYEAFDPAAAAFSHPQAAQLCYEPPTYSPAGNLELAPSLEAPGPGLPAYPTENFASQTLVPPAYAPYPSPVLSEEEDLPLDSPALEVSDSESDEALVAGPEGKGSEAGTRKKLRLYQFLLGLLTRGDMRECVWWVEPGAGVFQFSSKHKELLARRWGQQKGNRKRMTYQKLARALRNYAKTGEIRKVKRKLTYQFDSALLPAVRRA
# Chain of ETV5 (P41161 whole entry): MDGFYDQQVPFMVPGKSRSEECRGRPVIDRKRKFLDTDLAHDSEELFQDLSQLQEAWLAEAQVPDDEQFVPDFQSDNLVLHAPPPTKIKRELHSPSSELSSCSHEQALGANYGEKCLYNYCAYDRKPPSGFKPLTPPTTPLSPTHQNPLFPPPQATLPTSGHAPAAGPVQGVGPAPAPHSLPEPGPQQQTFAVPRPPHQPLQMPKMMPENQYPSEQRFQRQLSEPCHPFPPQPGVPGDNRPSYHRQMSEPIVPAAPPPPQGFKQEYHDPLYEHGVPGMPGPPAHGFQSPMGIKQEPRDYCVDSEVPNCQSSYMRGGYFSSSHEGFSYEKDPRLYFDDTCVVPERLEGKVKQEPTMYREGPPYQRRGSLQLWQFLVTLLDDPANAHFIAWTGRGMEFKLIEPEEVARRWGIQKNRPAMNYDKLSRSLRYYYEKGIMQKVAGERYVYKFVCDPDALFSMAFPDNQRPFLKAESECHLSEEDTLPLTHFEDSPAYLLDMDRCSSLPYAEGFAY
sequence,measurement,setting,value
ATGTAC,binding signal,FLI1,"1.31 fold enrichment (6-mer frequency, TF over GST control)"
same,binding signal,ELK1,"1.31 fold enrichment (6-mer frequency, TF over GST control)"
same,binding signal,GABPA,"1.19 fold enrichment (6-mer frequency, TF over GST control)"
same,binding signal,ERG,"1.11 fold enrichment (6-mer frequency, TF over GST control)"
same,binding signal,ELF1,"1.27 fold enrichment (6-mer frequency, TF over GST control)"
same,binding signal,EHF,"1.25 fold enrichment (6-mer frequency, TF over GST control)"
same,binding signal,SPI1,"1.23 fold enrichment (6-mer frequency, TF over GST control)"
same,binding signal,SPIB,"1.27 fold enrichment (6-mer frequency, TF over GST control)"
same,binding signal,ELK3,"1.26 fold enrichment (6-mer frequency, TF over GST control)"
same,binding signal,FEV,"1.3 fold enrichment (6-mer frequency, TF over GST control)"
same,binding signal,ETV5,"1.23 fold enrichment (6-mer frequency, TF over GST control)"
same,binding signal,HSF1,"1.16 fold enrichment (6-mer frequency, TF over GST control)"
same,binding signal,SPIC,"1.31 fold enrichment (6-mer frequency, TF over GST control)"
same,binding signal,ELF4,"1.31 fold enrichment (6-mer frequency, TF over GST control)"
same,binding signal,ELK4,"1.37 fold enrichment (6-mer frequency, TF over GST control)"
same,binding signal,ETV2,"1.39 fold enrichment (6-mer frequency, TF over GST control)"
same,binding signal,ELF3,"1.3 fold enrichment (6-mer frequency, TF over GST control)"
same,binding signal,ETV1,"1.35 fold enrichment (6-mer frequency, TF over GST control)"
